HEK cytotox: Cytotoxic Profiling in HEK 293 Cell Line of Diverse Libraries Using Quantitative High-Throughput Screening. HEK 293 viability, ATP luminescence (CellTiter-Glo), 48-72 h. Potency, µM (top dose mostly 115 µM), hits mostly inhibitors. 6.6% of 94,000 active; also: nearly all actives have a fitted effect of over 60% in size
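Viability of HEK 293 cells, plated at 250 cells/well, was judged by cellular ATP after compound treatment for 48 or 72 hr. Luminescence was imaged 10 min after CellTiter-Glo addition at room temperature.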
GPT2 inh: Primary qHTS assay for inhibitors of Glutamate pyruvate transaminase 2 (GPT2); Alanine aminotransferase 2 (Homo sapiens), Q8TD30; Recombinant GPT2, coupled pyruvate oxidase/HRP Amplex Red fluorescence; Potency, µM (doses to about 57.7 µM), actives largely listed as inhibitors; 0.25% of 100,000 active; AID 1671188, 2021; also: nearly all actives have a fitted effect of over 60% in size
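Fluorescence read-out: pyruvate from GPT2 turnover coupled to pyruvate oxidase, HRP and Amplex Red (0.2mM ThPP, 0.2U/mL PO and HRP, 50uM Amplex final). Substrates 250uM a-KG, 2mM L-alanine; enzyme 10ng/uL; 30 min RT.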
3T3 cytotox: Cytotoxic Profiling in NIH 3T3 Cell Line of Diverse Libraries Using Quantitative High-Throughput Screening. NIH 3T3 viability, CellTiter-Glo ATP luminescence, 48-72 h. Potency, µM (highest dose often 96.7 µM), actives largely listed as inhibitors. 4.3% of 94,000 active; also: nearly all actives have a fitted effect of over 55% in size
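First NIH 3T3 cells are plated at 400 cells/well; next compound is pinned in; then plates incubate 48 or 72 hr at 37 °C; finally CellTiter-Glo is added and luminescence read after 10 min.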
Luciferase inh: Firefly luciferase inhibition profiling of diverse chemical library using quantitative high-throughput screening. AID 1347043, 2019. purified P. pyralis luciferase, luminescence, biochemical. Potency, µM (titrated, usually from 115 µM), usual class: inhibitors. 2.5% of 76,000 active; also: nearly all actives have a fitted effect of over 65% in size
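Purified 10nM P. pyralis luciferase with 10uM D-luciferin and 10uM ATP in 50mM Tris acetate pH 7.5, 10mM Mg acetate, 0.01% Tween-20, 0.05% BSA. qHTS titration; luminescence read by CCD imager.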
NPR1 antag: Natriuretic polypeptide receptor (hNpr1) antagonism - Primary qHTS. AID 1347048, 2019. HEK293 hNpr1 GloSensor cGMP, ANP-stimulated luminescence. Atrial natriuretic peptide receptor 1 (Homo sapiens), P16066. 1.6% of 76,000 active. Potency, µM (top dose mostly 46.3 µM), actives largely listed as inhibitors; calls by dose curve; also: nearly all actives have a fitted effect of over 60% in size
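HEK293 cells stably expressing human Npr1 and cGMP GloSensor pGS-40F, loaded 2 h with 2% GloSensor reagent, given compound 30 min at room temperature. Luminescence read before and 20 min after 0.1 nM hNppA.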
Npr1 antag conf: Natriuretic polypeptide receptor (hNpr1) antagonism - Confirmation | 76% of 1,400 active | Potency, µM (titrated, usually from 57.6 µM), actives largely listed as inhibitors | shares compounds with NPR1 antag | HEK293 hNpr1 cGMP GloSensor luminescence, ANP-stimulated; calls by dose curve; also: nearly all actives have a fitted effect of over 70% in size
Npr2 selectivity: Natriuretic polypeptide receptor (hNpr2) antagonism - Subtype selectivity assay; shares compounds with NPR1 antag; HEK293 hNpr2 GloSensor cGMP luminescence, CNP-stimulated; Potency, µM (titrated, usually from 57.6 µM), usual class: inhibitors; 67% of 1,400 active; AID 1347046, 2019; calls by dose curve; also: nearly all actives have a fitted effect of over 70% in size
FLuc inh counter: Natriuretic polypeptide receptor (hNpr1) antagonism - Confirmation firefly luciferase (FLuc) inhibition counterscreen; shares compounds with NPR1 antag; 0.7% of 1,400 active; purified FLuc enzyme, luminescence, Km substrate; Potency, µM (titrated, usually from 57.6 µM), most hits filed as inhibitors; also: series mostly up to about 58 µM
GloSensor cGMP: Natriuretic polypeptide receptor (hNpr1) antagonism - Counterscreen GloSensor control cell line | shares compounds with NPR1 antag | HEK293 GloSensor cGMP, SNP-stimulated, luminescence | Potency, µM (highest dose often 57.6 µM), hits mostly inhibitors | 69% of 1,400 active | AID 1347051, 2019; calls by dose curve; also: nearly all actives have a fitted effect of over 70% in size
Of the large screens only hits and unclear results are named; the others gave an inactive call (follow-up assays come after a bar, where shown). Most compounds without a hit are left out; they make up all but 10% or so of the library. Unless noted, calls follow the shape of the dose curve; as a rule, active = well fitted curve in the direction sought with a large enough effect; inconclusive = small, poorly fitted or top-dose-only effect, or another doubt; inactive = no such curve, though single readings can be large; an effect the other way counts as inactive or inconclusive.

CNC(=O)c1cc(C)nc2onc(C3CCN(C(=O)c4cccc(Cl)c4)CC3)c12	none (no result: GPT2 inh, Luciferase inh, NPR1 antag)
CCc1cc(=O)n(CC(=O)Nc2ccc3c(c2)OCCO3)c(-c2cccc(F)c2)n1	HEK cytotox inconclusive, 3T3 cytotox inconclusive, NPR1 antag inconclusive | Npr1 antag conf inconclusive | Npr2 selectivity inactive | FLuc inh counter inactive | GloSensor cGMP inconclusive
c1cc(CN2CCNc3cc(-c4ccsc4)ncc3C2)ccn1	HEK cytotox inconclusive, Luciferase inh inconclusive
Cc1ccc(Cl)cc1N1CCN(c2cc(C3CC(O)C3)ncn2)CC1 (centres undefined)	HEK cytotox 28µM, 3T3 cytotox inconclusive, NPR1 antag 8.9µM | Npr1 antag conf 19µM | Npr2 selectivity 19µM | FLuc inh counter inactive | GloSensor cGMP 14µM
CNC(=O)c1cc(C)nc2onc(C3CCCN(C(=O)c4ccc(Cl)nc4)C3)c12 (centres undefined)	none (no result: GPT2 inh, Luciferase inh, NPR1 antag)
Cc1ncsc1C(=O)N1CCNc2cnc(Nc3cccc(C(F)(F)F)c3)nc2C1	HEK cytotox inconclusive, 3T3 cytotox inconclusive, NPR1 antag inconclusive
CCCCCN(CCC(=O)NCc1ccc2c(c1)OCO2)C(=O)c1cc(C)oc1C	HEK cytotox inconclusive, GPT2 inh inconclusive, 3T3 cytotox 32µM, NPR1 antag 13µM | Npr1 antag conf inconclusive | Npr2 selectivity inconclusive | FLuc inh counter inactive | GloSensor cGMP inactive
CCCc1nc(C(=O)N(C)CCCc2cnn(C)c2)cs1	none
CC(Oc1ccccc1)C(=O)N1CCC(n2cc(-c3nc(-c4ccccc4)no3)nn2)CC1 (centres undefined)	HEK cytotox 20µM, 3T3 cytotox inconclusive, NPR1 antag 18µM | Npr1 antag conf 24µM | Npr2 selectivity 22µM | FLuc inh counter inactive | GloSensor cGMP 24µM
O=C(Nc1ccc(Cl)cc1)c1nc2c(o1)CCN(CC1CC1)CC2	HEK cytotox inconclusive, 3T3 cytotox inconclusive, NPR1 antag inconclusive | Npr1 antag conf inconclusive | Npr2 selectivity inactive | FLuc inh counter inactive | GloSensor cGMP inconclusive
O=C(Nc1ccc(Cl)cc1)c1nc2c(o1)CCN(CC1CCCC1)CC2	HEK cytotox inconclusive, 3T3 cytotox inconclusive, NPR1 antag 28.2µM | Npr1 antag conf 35.3µM | Npr2 selectivity 31.4µM | FLuc inh counter inactive | GloSensor cGMP 25µM
O=C(C1COc2ccccc2O1)N1CCc2onc(-c3cccc(F)c3)c2C1 (centres undefined)	3T3 cytotox inconclusive
COc1ccc(-c2cc(N3CCC(NC(=O)c4ccccc4)CC3)n[nH]2)cc1	HEK cytotox inconclusive, 3T3 cytotox inconclusive
Cc1ccc(C(=O)N2CCN(Cc3ccc(=O)n(C)c3)CC2)cc1F	none
COc1ccc(CN(C)C(=O)c2ccc3oc(C)cc3c2)c2cccnc12	HEK cytotox inconclusive, 3T3 cytotox inconclusive, NPR1 antag 5.01µM | Npr1 antag conf 6.85µM | Npr2 selectivity 6.85µM | FLuc inh counter inactive | GloSensor cGMP 4.32µM
COc1ccc(-c2cc(-c3ccncc3)c3cncn3c2)cn1	HEK cytotox inconclusive, 3T3 cytotox inconclusive
Cc1ccc(-c2ccc(O)cn2)c2cccnc12	HEK cytotox inconclusive, GPT2 inh inconclusive, NPR1 antag inconclusive | Npr1 antag conf inconclusive | Npr2 selectivity inconclusive | FLuc inh counter inactive | GloSensor cGMP inconclusive
COc1ccc(CCNC(=O)c2ccc3oc(-c4ccccn4)nc3c2)cc1	HEK cytotox inconclusive, 3T3 cytotox inconclusive (no result: Luciferase inh, NPR1 antag)
COc1cccc(-c2ccc(CN3C4CCC3CN(C(=O)c3ccncc3)C4)cc2)c1	HEK cytotox inconclusive, 3T3 cytotox inconclusive (no result: Luciferase inh, NPR1 antag) | Npr1 antag conf 12µM | Npr2 selectivity 15µM | FLuc inh counter inactive | GloSensor cGMP 14µM
CN(C)c1ccc(C(=O)N2CCN(c3cc(-c4ccc(Cl)cc4)[nH]n3)CC2)cc1	HEK cytotox inconclusive, 3T3 cytotox inconclusive, NPR1 antag 13µM | Npr1 antag conf 22µM | Npr2 selectivity 22µM | FLuc inh counter inactive | GloSensor cGMP 22µM
Cc1cc(CNC(=O)c2ccc3c(c2)n(CC2CC2)c(=O)n3C2CCCCC2)on1	3T3 cytotox inconclusive, NPR1 antag 5.6µM | Npr1 antag conf 14µM | Npr2 selectivity 4.8µM | FLuc inh counter inactive | GloSensor cGMP inactive
O=C1COc2ccc(NCc3cccs3)nc2CN1CCOc1ccccc1	HEK cytotox 89µM, 3T3 cytotox inconclusive, NPR1 antag 14µM | Npr1 antag conf 20µM | Npr2 selectivity 22µM | FLuc inh counter inactive | GloSensor cGMP 18µM
CC(=O)NC1(C)CCN(Cc2ccc(-c3ccc([S+](C)(=O)[O-])cc3)cc2)C1 (centres undefined)	HEK cytotox inconclusive
Cc1ccc(C(=O)N2CCN(c3cc(-c4ccc(Cl)cc4)[nH]n3)CC2)cc1F	HEK cytotox inconclusive, 3T3 cytotox inconclusive, NPR1 antag 18µM | Npr1 antag conf 27µM | Npr2 selectivity 22µM | FLuc inh counter inactive | GloSensor cGMP 24µM
CCN(CC)C(=O)N1CCC(Oc2ccc(-c3noc(COC)n3)cc2)C1 (centres undefined)	HEK cytotox inconclusive, NPR1 antag 7.9µM | Npr1 antag conf 11µM | Npr2 selectivity 14µM | FLuc inh counter inactive | GloSensor cGMP 12µM
Cc1nn2c(c1-c1ccccc1OCc1ccccc1)N(C(=O)Cc1ccc3c(c1)OCO3)CCC2	HEK cytotox 79µM, 3T3 cytotox 13µM, NPR1 antag 8.9µM | Npr1 antag conf 11µM | Npr2 selectivity 6.1µM | FLuc inh counter inactive | GloSensor cGMP inactive
